How the values were obtained:
Settings in all cases: protein: recombinant; tags: His6-TEV, cleaved; chain copies: 4
SmpO45 [1] = molecular target: T1, SmpO45 (Staphylococcus aureus plasmid pWBG745, UniProt UPI0001BEA8D3 1-84); assay: SPR (ReDCaT); 250 mM NaCl; 10 mM HEPES, 3 mM EDTA, 0.05% Tween 20, NaCl 150 mM (SmpO49 screens), 300 mM (SmpO45, SmpO408, SmpOUNa screens) or 250 mM (Table S4); pH and temperature not stated; protein 1 uM; high values mean tight binding
T1 sequence: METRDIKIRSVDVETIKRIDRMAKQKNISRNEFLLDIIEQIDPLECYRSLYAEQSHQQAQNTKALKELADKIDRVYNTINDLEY

SmpO408 = molecular target: T2, SmpO408 (Staphylococcus aureus M0408); assay: as above
T2 chain: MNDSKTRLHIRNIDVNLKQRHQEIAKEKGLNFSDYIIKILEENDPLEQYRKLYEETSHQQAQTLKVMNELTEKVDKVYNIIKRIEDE

SmpO45 [2] = molecular target: T1, SmpO45; assay: SPR (ReDCaT); 300 mM NaCl; 10 mM HEPES, 3 mM EDTA, 0.05% Tween 20, NaCl 150 mM (SmpO49 screens), 300 mM (SmpO45, SmpO408, SmpOUNa screens) or 250 mM (Table S4); pH and temperature not stated; protein 1 uM; high values mean tight binding
Outline: (§1)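 The running buffer was 10 mM HEPES, 300 mM NaCl, 3 mM EDTA, 0.05% Tween 20, and protein at 1 μM was injected at 30 μl/min for 60 s contact and 60 s dissociation. The protein had been expressed in E. coli BL21(DE3)pLysS, cleaved of its tag, and purified by nickel-affinity and size-exclusion chromatography. OriT oligonucleotides were captured at 1 μM on Fc2 of a Biacore T200 SA chip by reusable DNA capture, and a linker was captured on Fc1. Values are DNA binding expressed as %Rmax.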

SmpO49 = molecular target: T3, SmpO49 (Staphylococcus aureus plasmid pWBG749, UniProt UPI0001BEA96A 1-84); assay: SPR (ReDCaT); 150 mM NaCl; 10 mM HEPES, 3 mM EDTA, 0.05% Tween 20, NaCl 150 mM (SmpO49 screens), 300 mM (SmpO45, SmpO408, SmpOUNa screens) or 250 mM (Table S4); pH and temperature not stated; protein 1 uM; high values mean tight binding
T3 sequence: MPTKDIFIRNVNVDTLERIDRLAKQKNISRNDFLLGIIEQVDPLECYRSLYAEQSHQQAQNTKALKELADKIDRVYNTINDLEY
Outline: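 Tag-cleaved protein, expressed in E. coli BL21(DE3)pLysS and purified by nickel-affinity and size-exclusion chromatography, was screened on a Biacore T200 SA chip by reusable DNA capture. OriT oligonucleotides were captured at 1 μM on Fc2, with a control linker on Fc1. Protein at 1 μM was injected at 30 μl/min (60 s contact, 60 s dissociation) in 10 mM HEPES, 150 mM NaCl, 3 mM EDTA, 0.05% Tween 20. DNA binding is reported as %Rmax.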

SmpOUNa [3] = molecular target: T4, SmpOUNa (plasmid pC02); assay: SPR (ReDCaT); 250 mM NaCl; 10 mM HEPES, 3 mM EDTA, 0.05% Tween 20, NaCl 150 mM (SmpO49 screens), 300 mM (SmpO45, SmpO408, SmpOUNa screens) or 250 mM (Table S4); pH and temperature not stated; protein 1 uM; high values mean tight binding
T4 chain: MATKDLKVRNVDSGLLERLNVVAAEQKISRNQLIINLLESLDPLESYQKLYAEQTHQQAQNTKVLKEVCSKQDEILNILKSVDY

SmpOSep = molecular target: T5, SmpOSep (Staphylococcus epidermidis VCU120); assay: as above
T5 chain: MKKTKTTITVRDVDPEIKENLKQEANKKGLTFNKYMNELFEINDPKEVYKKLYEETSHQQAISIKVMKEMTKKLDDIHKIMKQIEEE

SmpO49-F7K = molecular target: T6, SmpO49-F7K (Staphylococcus aureus plasmid pWBG749, UniProt UPI0001BEA96A 1-84, F7K); assay: as above
T6 sequence: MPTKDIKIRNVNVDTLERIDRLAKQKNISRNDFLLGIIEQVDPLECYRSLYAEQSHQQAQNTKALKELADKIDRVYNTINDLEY

SmpOUNa [4] = molecular target: T4, SmpOUNa; assay: SPR (ReDCaT); 300 mM NaCl; 10 mM HEPES, 3 mM EDTA, 0.05% Tween 20, NaCl 150 mM (SmpO49 screens), 300 mM (SmpO45, SmpO408, SmpOUNa screens) or 250 mM (Table S4); pH and temperature not stated; protein 1 uM; high values mean tight binding
Outline: as §1

B1: ossB408 (dsDNA)
DNA 1: TAATAGGTGGCAAATT
DNA 2: AATTTGCCACCTATTA
- binding signal (SmpO45 [1]): 0.4 %Rmax
- binding signal (SmpO408): 34.2 %Rmax

B2: OT45.3 (dsDNA)
DNA 1: GACACTATAGTTTATTGTGGGGTCACTTTA
DNA 2: TAAAGTGACCCCACAATAAACTATAGTGTC
- binding signal (SmpO45 [2]): 29.5 ± 1.43 %Rmax

B3: OT49.12 (dsDNA)
DNA 1: GATGATAGCAAATTCCCCTTATGCTCTTAC
DNA 2: GTAAGAGCATAAGGGGAATTTGCTATCATC
- binding signal (SmpO49): 0.431 ± 0.0378 %Rmax

B4: ossB45 (dsDNA)
DNA 1: AATATGGGGTCATATT
DNA 2: AATATGACCCCATATT
- binding signal (SmpO45 [1]): 21.6 %Rmax
- binding signal (SmpOUNa [3]): 1.4 %Rmax
- binding signal (SmpO408): 0.9 %Rmax
- binding signal (SmpOSep): 0.5 %Rmax
- binding signal (SmpO49-F7K): 26.1 %Rmax

B5: ossA49-2 (dsDNA)
DNA 1: TATATGATATCACTAT
DNA 2: ATAGTGATATCATATA
- binding signal (SmpO49): 26.3 ± 1.74 %Rmax

B6: OTUNa For/Rev_13 (dsDNA)
DNA 1: TTTAAAACCCTTGAAATATCTGGCTTCGCC
DNA 2: GGCGAAGCCAGATATTTCAAGGGTTTTAAA
- binding signal (SmpOUNa [4]): 2.14 ± 0.24 %Rmax

B7: OT49.10 (dsDNA)
DNA 1: CTATCATTGTCCGATGATAGCAAATTCCCC
DNA 2: GGGGAATTTGCTATCATCGGACAATGATAG
- binding signal (SmpO49): 0.584 ± 0.045 %Rmax

B8: ossA45-12 (dsDNA)
DNA 1: ATTGTGGGGTCTCTTT
DNA 2: AAAGAGACCCCACAAT
- binding signal (SmpO45 [2]): 7.81 ± 0.57 %Rmax

B9: OT49.3 (dsDNA)
DNA 1: GACACTAGGTGTTTTTATGATATCACTATG
DNA 2: CATAGTGATATCATAAAAACACCTAGTGTC
- binding signal (SmpO49): 18.8 ± 0.402 %Rmax

B10: ossA45-16 (dsDNA)
DNA 1: ATTGTGGGGTCACTTA
DNA 2: TAAGTGACCCCACAAT
- binding signal (SmpO45 [2]): 43.4 ± 1.14 %Rmax

B11: ossA49-3 (dsDNA)
DNA 1: TTAATGATATCACTAT
DNA 2: ATAGTGATATCATTAA
- binding signal (SmpO49): 26.8 ± 1.8 %Rmax

B12: ossA45 C11G (dsDNA)
DNA 1: ATTGTGGGGTGACTTT
DNA 2: AAAGTCACCCCACAAT
- binding signal (SmpO45 [2]): 0.641 ± 0.0361 %Rmax

B13: ossA45-9 (dsDNA)
DNA 1: ATTGTGGGCTCACTTT
DNA 2: AAAGTGAGCCCACAAT
- binding signal (SmpO45 [2]): 0.616 ± 0.0355 %Rmax

B14: OTUNa For/Rev_15 (dsDNA)
DNA 1: TGGCTTCGCCAGATTACCCATTATAAAATG
DNA 2: CATTTTATAATGGGTAATCTGGCGAAGCCA
- binding signal (SmpOUNa [4]): 5.46 ± 0.605 %Rmax

B15: ossA49-5 (dsDNA)
DNA 1: TTTAAGATATCACTAT
DNA 2: ATAGTGATATCTTAAA
- binding signal (SmpO49): 6.94 ± 0.948 %Rmax

B16: ossA45-2 (dsDNA)
DNA 1: AATGTGGGGTCACTTT
DNA 2: AAAGTGACCCCACATT
- binding signal (SmpO45 [2]): 32.56 ± 0.0519 %Rmax

B17: ossA49 (dsDNA)
DNA 1: TTTATGATATCACTAT
DNA 2: ATAGTGATATCATAAA
- binding signal (SmpO49): 26 ± 1.13 %Rmax
- binding signal (SmpOSep): 1.2 %Rmax

B18: ossBUNa (dsDNA)
DNA 1: AAAATGGGTACATATT
DNA 2: AATATGTACCCATTTT
- binding signal (SmpO45 [1]): 0.8 %Rmax
- binding signal (SmpOSep): 1.5 %Rmax

B19: ossA49-16 (dsDNA)
DNA 1: TTTATGATATCACTAA
DNA 2: TTAGTGATATCATAAA
- binding signal (SmpO49): 24.8 ± 1.07 %Rmax

B20: OT45.5 (dsDNA)
DNA 1: GGTCACTTTAAATTCTTTAAAACCCTTGAA
DNA 2: TTCAAGGGTTTTAAAGAATTTAAAGTGACC
- binding signal (SmpO45 [2]): 17.8 ± 1.2 %Rmax

B21: ossA45-1 (dsDNA)
DNA 1: TTTGTGGGGTCACTTT
DNA 2: AAAGTGACCCCACAAA
- binding signal (SmpO45 [2]): 42.58 ± 0.128 %Rmax

B22: OT45.9 (dsDNA)
DNA 1: TTGCCAGCCACCCCATAAAATATGGGGTCA
DNA 2: TGACCCCATATTTTATGGGGTGGCTGGCAA
- binding signal (SmpO45 [2]): 0.769 ± 0.108 %Rmax

B23: ossA49-4 (dsDNA)
DNA 1: TTTTTGATATCACTAT
DNA 2: ATAGTGATATCAAAAA
- binding signal (SmpO49): 12.1 ± 1.41 %Rmax
